Screens deposited in PubChem BioAssay by National Center for Advancing Translational Sciences (NCATS).
Shown are actives, neighbours in structure and some others; about 12% of the full set was active somewhere.
Pf growth 96h: P. falciparum growth inhibition at 96 hours | P. falciparum luciferase reporter growth, 96 h | Potency, µM (titrated, usually from 28.7 µM), actives largely listed as inhibitors | 320,000 compounds, 6.9% hits | AID 504834
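Readout is luminescence from an integrated firefly luciferase in P. falciparum. Red cells, 2% hematocrit and 0.05% parasitemia final, were cultured with compound through two parasite generations (96 hours) at 37 C, 5% CO2.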
SARS PLpro yeast: blocks SARS-CoV papain-like protease in a yeast assay; S. cerevisiae expressing SARS-CoV PLpro, growth rescue; Potency, µM (series often up to 32.9 µM), hits mostly activators; 330,000 compounds, 0.19% hits; AID 485353; calls by dose curve; also: nearly all actives have a fitted effect of over 55% in size
Sm TGR block: blocks Schistosoma mansoni thioredoxin glutathione reductase. Q962Y6. purified TGR, DTNB reduction, TNB absorbance 405 nm. Potency, µM (titrated, usually from 114 µM), most hits filed as inhibitors. 360,000 compounds, 3% hits. AID 485364; also: nearly all actives have a fitted effect of over 60% in size
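First, TGR (20 nM dispensed) and NADPH were mixed with compound. Second, a 15 min room-temperature incubation followed. Third, further NADPH and then DTNB were added to start the reaction. Finally, TNB absorbance was monitored kinetically.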
Pf growth 48h: P. falciparum growth inhibition at 48 hours (one generation). P. falciparum luciferase growth in erythrocytes, 48 h. Potency, µM (doses to about 28.7 µM), actives largely listed as inhibitors. 310,000 compounds, 5.9% hits
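Luminescence readout; reporter = integrated firefly luciferase in P. falciparum. RBC culture at 2% hematocrit, 0.1% parasitemia final, 37 C/5% CO2; decreased signal taken as growth inhibition.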
A number is an active result; n = inactive; u = inconclusive; x = no result given. Unless noted, calls follow the shape of the dose curve; as a rule, active = well fitted curve in the direction sought with a large enough effect; inconclusive = small, poorly fitted or top-dose-only effect, or another doubt; inactive = no such curve, though single readings can be large; an effect the other way counts as inactive or inconclusive.

SMILES	Pf growth 96h	SARS PLpro yeast	Sm TGR block	Pf growth 48h
Cc1cccc(C)c1NC(=O)C(c1cccs1)N(Cc1ccco1)C(=O)Cn1nnc2ccccc21 (stereo unspecified)	x	n	n	6.6µM
O=C(Nc1ccccc1)Nc1cccc(-c2nnco2)c1	n	n	n	n
CCCC(C(=O)NC1CCCC1)N(Cc1ccc2c(c1)OCO2)C(=O)c1snc(C(N)=O)c1N (stereo unspecified)	9.3µM	n	n	x
CCCCn1c(CN2CCN(c3ccccc3)CC2)nc2c1c(=O)n(C)c(=O)n2C	u	n	n	u
CCN(CCCNC(=O)c1cc(Nc2ccc(OC)cc2OC)nc2ccccc12)c1cccc(C)c1	x	x	n	x
Cc1nc2ccccc2c(=O)n1Cc1ccco1	n	n	n	n
CC(C)(C)C1CCc2onc(C(=O)Nc3sc4c(c3C#N)CCCC4)c2C1 (stereo unspecified)	x	x	n	x
CCSc1ncc(Cl)c(C(=O)N(Cc2ccc(C(C)(C)C)cc2)C2CCS(=O)(=O)C2)n1 (stereo unspecified)	x	x	n	x
CC1CCN(c2ccc(C(=O)NCc3ccco3)cc2[N+](=O)[O-])CC1	1.17µM	n	n	0.828µM
Cc1cc2c(NC(=O)Nc3ccc(C(C)(C)C)cc3)cccc2nn1	11.7µM	n	n	u
COC(=O)c1nnn(CC(=O)Nc2cc(F)ccc2F)c1C(=O)OC	x	x	n	x
CC1(C)Cc2c(C#N)c(SCCC#N)nc(N3CCOCC3)c2CS1	4.65µM	n	n	u
CCOc1ccc(OCC)c(NC(=O)C2CCCN(C(=O)c3ccc(Cl)cc3)C2)c1 (stereo unspecified)	9.3µM	n	n	u
COc1ccc(-c2csc3ncnc(N4CCN(c5ccccc5O)CC4)c23)cc1	n	x	n	n
COc1ccc(C2=CC(c3ccco3)n3ncnc3N2)cc1 (stereo unspecified)	u	n	10µM	n
CCN(CC)CCCNC(=O)C1CCN(c2ncnc3c2sc2cccc(F)c23)CC1	1.9µM	n	n	u
CC(C)CCNC(=O)C1CCC(CNc2c(N3CCCC3)c(=O)c2=O)CC1 (stereo unspecified)	n	n	n	12µM
O=C1/C(=C/c2cccs2)SC(=S)N1NS(=O)(=O)c1ccccc1	n	n	n	n
CCCCCCCCCCOC(=O)Cn1c(COc2cccc(C)c2)[n+](C)c2ccccc21	5.2µM	n	n	u
O=C1CCSC2(C(=O)N(Cc3ccc(F)cc3)c3ccccc32)N1c1cccc(F)c1 (stereo unspecified)	x	x	n	x
Cc1nn(-c2ccccc2)c(C)c1Cc1ccc(O)cc1	n	n	n	n
COc1ccccc1C(=O)NC1CC(C)(C)NC(C)(C)C1	u	n	n	n
Cc1ccc(-c2nnn(CC(=O)N(CC(=O)NC3CCCC3)c3cnc4ccccc4c3)n2)o1	9.3µM	n	n	u
CC/C(=N/Nc1ccccc1C)c1cnnc(SC)n1	2.3µM	n	u	4.1µM
CCOc1ccccc1N(C(=O)c1snc(C(N)=O)c1N)C(C(=O)NCc1ccccc1)c1ccc(O)cc1 (stereo unspecified)	u	n	n	11.7µM
SMILES	Pf growth 96h	SARS PLpro yeast	Sm TGR block	Pf growth 48h
O=C(C1COc2ccccc2O1)N1CCN(c2ccccc2F)CC1 (stereo unspecified)	u	n	n	11.7µM
COc1ccc(NC(=O)c2cc(C)no2)cc1OC	u	n	n	n
O=C(NCc1cccs1)c1nc2c(nnn2Cc2ccccc2Cl)c(=O)[nH]1	n	n	n	4.1µM
COc1ccc(S(=O)(=O)Nc2cc(S(=O)(=O)N3CCOCC3)ccc2OC)cc1	x	n	x	x
Cc1cccc(OC2CCN(Cc3c(C(=O)N4CCCC4)nc4ccccn34)CC2)c1	u	n	n	n
CC(=O)N1c2ccc(S(=O)(=O)NCCc3ccc(Cl)cc3)cc2CC1C (stereo unspecified)	u	n	n	n
O=C(Cc1cccs1)N1CCCC(c2nc3c(nnn3Cc3ccc(F)cc3)c(=O)[nH]2)C1 (stereo unspecified)	n	n	n	u
O=C(CSc1nnc(Cn2nnc3ccccc32)o1)Nc1cccc(Cl)c1	n	n	n	n
O=[N+]([O-])c1cccnc1S(=O)(=O)c1ccccc1	10µM	n	0.32µM	u
CCOC(=O)c1c(C)[nH]c(C)c1S(=O)(=O)N1CCC(C(=O)N2CCN(c3cccc(C)c3)C(C)C2)CC1 (stereo unspecified)	x	x	n	x
CCCCn1c(N)c(N(CCOC)C(=O)c2nn(CC)c(=O)c3ccccc23)c(=O)[nH]c1=O	n	n	n	n
O=[N+]([O-])c1cnn(-c2nc(-c3ccco3)cc(C(F)(F)F)n2)c1	11.7µM	n	n	n
Cc1ccc2[nH]c(C(=O)NCCN3CCCC3)cc2c1	11.7µM	n	n	u
Cc1cc(C=O)c(C)n1-c1cc(C(F)(F)F)ccc1N1CCOCC1	u	x	50.1µM	u
